Drawing on PubChem BioAssay AID492949 (National Center for Advancing Translational Sciences (NCATS), 2010), this text covers Potency for 40 compounds.

SMILES strings stand for the structures. Results filed as inconclusive are left out. Where a call stands in place of a potency, no number is given. Active and inactive are the calls of the source. Calls come from the whole dose curve; as a rule, active = well fitted activation curve with a large enough effect; inconclusive = small, poorly fitted or top-dose-only effect; inactive = no such curve, though single readings can be large or run the other way.
Potency is the fitted concentration of half-maximal effect.

Chain of Relaxin receptor 1 (Homo sapiens) (Q9HBX9 whole entry, looked up): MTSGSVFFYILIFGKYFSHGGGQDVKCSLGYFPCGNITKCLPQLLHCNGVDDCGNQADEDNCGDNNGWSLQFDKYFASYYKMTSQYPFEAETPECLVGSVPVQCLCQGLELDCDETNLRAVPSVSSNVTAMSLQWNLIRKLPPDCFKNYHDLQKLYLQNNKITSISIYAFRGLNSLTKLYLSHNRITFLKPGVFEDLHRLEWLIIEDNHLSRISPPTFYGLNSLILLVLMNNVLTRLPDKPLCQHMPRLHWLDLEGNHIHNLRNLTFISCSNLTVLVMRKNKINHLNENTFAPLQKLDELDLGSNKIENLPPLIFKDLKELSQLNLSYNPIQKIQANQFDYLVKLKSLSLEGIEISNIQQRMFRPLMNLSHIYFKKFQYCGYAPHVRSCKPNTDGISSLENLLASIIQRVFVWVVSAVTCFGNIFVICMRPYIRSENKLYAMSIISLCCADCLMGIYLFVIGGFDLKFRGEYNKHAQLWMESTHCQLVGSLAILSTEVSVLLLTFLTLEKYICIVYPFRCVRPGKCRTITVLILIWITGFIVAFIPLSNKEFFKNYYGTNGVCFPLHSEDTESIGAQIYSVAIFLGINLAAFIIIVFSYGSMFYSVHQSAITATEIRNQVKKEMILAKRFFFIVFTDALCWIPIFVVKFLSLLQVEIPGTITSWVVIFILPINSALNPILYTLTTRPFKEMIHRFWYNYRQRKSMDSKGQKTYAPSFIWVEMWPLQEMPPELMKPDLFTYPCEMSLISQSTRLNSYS

The test deals with Relaxin receptor 1 (Homo sapiens) (UniProt Q9HBX9). In words: qHTS Assay for Agonists of the Relaxin Receptor RXFP1: THP1 Hit Validation. Note: nearly all actives have a fitted effect of over 60% in size. As to conditions: THP1-RXFP1 cells, cAMP TR-FRET, 30 min; series mostly up to 115 µM. The source says:
The relaxin hormone is involved in the variety of biological functions in normal tissues and diseases. The role of relaxin is well-established in female reproduction and parturition, mammary gland and endometrial development, maintenance of myometrial quiescence during pregnancy. Relaxin signaling through its G protein-coupled receptor (GPCR) RXFP1 results in ECM remodeling through regulation of collagen deposition, cell invasiveness, proliferation and overall tissue homeostasis. […] Recombinant human relaxin (rhRlx) is currently being tested in clinical trials as a protective agent in congestive heart failure, in treating severe preeclampsia, and as an anti-fibrotic agent in systemic sclerosis.
Upon relaxin binding RXFP1 activation leads to the activation of adenylate cyclase (AC) via Gs. cAMP will activate PKA, which phosphorylates many signaling proteins. Thus, detection of cAMP increase is an easy and reliable indication of relaxin receptor activation. To screen for agonists of the relaxin receptor, a THP1 cell line stably transfected with RXFP1 was used. RXFP1 activation was assayed by changes in cAMP levels as detected with a time-resolved fluorescence energy transfer (TR-FRET) cAMP detection kit.
NIH Chemical Genomics Center [NCGC]
NIH Molecular Libraries Probe Production Centers Network [MLPCN]
Assay Submitter (PI): Alexander Agoulnik
NCGC Assay Protocol Summary:
This is a cell-based assay for cAMP second messenger response to screen for agonists of the RXFP1 receptor. The assay was conducted in the presence of a PDE4 inhibitor (Ro 20174). The cells were lysed and the cAMP levels were measured with a TR-FRET cAMP kit. Presence of cAMP in the cell lysate disrupts binding between the cryptate-labeled anti-cAMP and d2-labeled cAMP pair, leading to a decrease in the TR-FRET signal. Data were normalized to the controls for basal activity (buffer only) and 100% activity (29 nM porcine relaxin). The EC50 values were determined from concentration-response data modeled with the standard Hill equation
1536-well assay protocol for the THP1 RXFP1 cAMP assay:
(1) Add 3 ul THP1 RXFP1 cell culture. 2000 cells/well in DMEM/F12, 10% FBS, 1x Pen/Strep (dispensed offline with MultiDrop Combi).
(3) Add 23 nl compounds in DMSO solution. Final concentration was 0.5 - 58 uM.
(4) Incubate 30 min at 37C, 5% CO2.
(5) Add 1 ul cAMP-d2 in lysis buffer (HTRF cAMP HiRange kit, CisBio).
(6) Add 1 ul anti-cAMP antibody-cryptate in lysis buffer (HTRF cAMP HiRange kit, CisBio).
(7) Incubate 30 min at room temperature.
(6) Detect the assay plate in a ViewLux plate reader (PerkinElmer) with Ex=320 nm, Em1=615 nm and Em2=665 nm.
Keywords: relaxin, RXFP1, RXFP2, G-protein coupled receptor, cAMP, agonist, high throughput screening, MLSMR, MLSCN, NIH Roadmap, qHTS and NCGC
A general note: In qHTS, concentration-response curves come from the screen itself.
As to `Cc1ccc(-n2nnc3c(=O)n(CC(=O)NCC4CCCO4)cnc32)cc1` (stereo not given), the Potency was 15.5 µM (active).

For `C[C@H](Cc1ccccc1)Nc1ncnc2c1ncn2[C@@H]1O[C@H](CO)[C@@H](O)[C@H]1O`, the Potency entry was “inactive”.

Consider `Cc1ccc(-c2ccc3nnc(SCC(=O)NCC4CCCO4)n3n2)cc1` (stereo not given), for which the Potency entry is “inactive”. `CC1(C(=O)Nc2nc3ccccc3s2)CC1(Br)Br` (stereo not given): the Potency result was “inactive”.

`CCCC(=O)Nc1ncnc2c1ncn2[C@@H]1O[C@@H]2COP(=O)(O)O[C@H]2[C@H]1OC(=O)CCC`: the Potency is 1.23 µM (active).

Regarding `Cc1ccc(CN(C)C(=O)c2ccccc2NC(=O)c2ccccc2)o1`, the Potency entry is “inactive”. As to `COc1ccc(/C=C2/SC(=O)N(CCC(=O)Nc3ccc(C)cc3)C2=O)cc1OC`, the Potency entry is “inactive”.

As for `O=C(O)c1cccc(CSc2nnc(Cc3ccccc3)o2)c1`, the Potency entry was “inactive”.

Regarding `COc1ccc(S(=O)(=O)Nc2ccccn2)c(C)c1C`, the Potency entry was “inactive”. Next, `Cc1cccn2c(=O)c(/C=C3\SC(=S)NC3=O)c(NCCCN3CCOCC3)nc12`: 4.88 µM (active).

In the case of `O=C(O)c1cc(-c2ccco2)nc2ccc(Br)cc12`, the Potency is 19.4 µM (active).

For `CC(C)(C)C(=O)Nc1ccccc1C(=O)NCc1ccco1`, the Potency result was “inactive”. With `CC(=O)C1C(c2ccccc2)c2c(noc2C)CC1(C)O` (stereo not given), the Potency entry is “inactive”. The same measure for `CCc1ccc(-c2nc3ccc(Br)cc3c(C(=O)O)c2C)s1`: 6.15 µM (active). The same measure for `CC1(C)Cc2c(sc3c2c2ncnn2c2nnc(SCC(=O)NCc4ccco4)n32)CO1`: 5.49 µM (active). For the compound `O=C(Nc1ccccc1C(=O)N1CCNCC1)c1ccco1`, the Potency result is “inactive”. Next, `C=CCNc1ncnc2c1ncn2C1OC(CO)C(O)C1O` (stereo not given): “inactive”; `CCNc1nc(NCC)nc(N(C)/N=C/c2ccco2)n1`: “inactive”; `CCC(=O)Nc1ccc(-n2nnnc2SCC(=O)NNC(=O)c2ccco2)cc1`: “inactive”. The same measure for `CC(C)c1ccccc1NC(=O)c1ccccc1NC(=O)C1CCCCC1`: “inactive”; for `O=C(Nc1ccccc1C(=O)NCc1ccccc1)c1ccco1`: “inactive”.

Regarding `CN(C)c1ccc(C(=S)N2CCN(S(=O)(=O)c3ccccc3)CC2)cc1`, the Potency entry is “inactive”.

For `C=CCSc1nc2c(c(=O)[nH]1)C(C(C)C)C(C#N)=C(N)O2` (stereo not given), the Potency result is “inactive”.

As to `CN(C)c1ccc(NC(=O)C2C3C=CC(C3)C2C(=O)O)cc1` (stereo not given), the Potency entry is “inactive”. Next, `CN(CC(=O)Nc1ccccc1Cl)C(=O)COC(=O)Cc1c(F)cccc1Cl`: “inactive”.

Take `CCc1nnc(NC(=O)CSc2nc(C)nc3c2c(=O)n(C)c(=O)n3C)s1`: the Potency is 10.9 µM (active). In the case of `Nc1ncnc2c1ncn2C1OC(CO)C(O)C1O` (stereo not given), the Potency entry is “inactive”. Next, `CN(Cc1ccccc1)C(=O)c1ccccc1NC(=O)c1ccco1`: “inactive”.

Turning to `CCS(=O)(=O)Nc1cccc(-c2ccc3nnc(-c4cccnc4)n3n2)c1`, the Potency is 27.5 µM (active).

As for `O=C(Nc1ccccc1C(=O)N1CCCCC1)c1ccco1`, the Potency result is “inactive”. As to `O=c1oc2cc(O)c(Cl)cc2c2ccccc12`, the Potency was 8.68 µM (active).

For the compound `Cc1cc(C)n2nc(C(=O)Nc3ccc4c(c3)OCCO4)nc2n1`, the Potency was 8.68 µM (active).

Take `Cc1cccc(NC(=O)c2ccccc2NC(=O)C2CCCCC2)c1C`: the Potency entry was “inactive”.

Regarding `C=C(C)C(=O)Nc1cccc(C2=NOC3(C2)C[C@@H](C(N)=O)N(C(=O)c2ccc(Cl)cc2)C3)c1` (stereo not given in full), the Potency entry was “inactive”.

As for `O=C1/C(=C/c2ccc(O)c(O)c2)Oc2cc(O)ccc21`, the Potency entry was “inactive”. The same measure for `COC(=O)c1sc(N2C(=O)C(O)=C(C(=O)c3ccc(C)o3)C2c2ccc(F)cc2)nc1C` (stereo not given): 2.75 µM (active); for `CCc1cc2cc3c(cc2nc1SCC(=O)Nc1nccs1)OCO3`: 21.8 µM (active). As to `O=C(Nc1cccc(C(F)(F)F)c1)c1ccccc1NC(=O)C1CCCCC1`, the Potency entry was “inactive”.

For the compound `O=C(O)c1ccc(N=C2NC(=O)C(CO)(CO)S2)cc1`, the Potency entry was “inactive”. Next, `Cc1ccc(C(=O)Nc2ccccc2C(N)=O)o1`: “inactive”.
